This is an account of results in PubChem BioAssay (NCI).

A short description of test [1]: NCI Yeast Anticancer Drug Screen. Data for the rad50 strain (AID 155).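 Further: 0% = growth of vehicle-only cultures of the same strain.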 Conditions: S. cerevisiae rad50 strain growth inhibition; at 50.0 µM; hits give high values. In short, it runs like this:
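Cells are treated with compound, grown, and their growth is then scored against vehicle-only cultures of the same repair-deficient yeast strain.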

Test [2] is described as follows: NCI Yeast Anticancer Drug Screen. Data for the mec2-1 strain (AID 157). Conditions: S. cerevisiae mec2-1 strain, at 50.0 µM, hits give high values. In short, it runs like this:
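Vehicle-treated cultures served as reference for growth inhibition of compound-exposed mec2-1 yeast.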

Test [3] is described as follows: NCI Yeast Anticancer Drug Screen. Data for the sgs1 mgt1 strain (AID 161).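 Further: 0% = growth of cultures given vehicle only.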 Conditions: S. cerevisiae sgs1 mgt1 strain, at 50.0 µM, hits give high values. In short, it runs like this:
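Inhibition of yeast growth, normalised to vehicle-treated controls, is reported for a strain bearing genetic alterations in DNA damage repair.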

Test [4] can be described thus: NCI Yeast Anticancer Drug Screen. Data for the cln2 rad14 strain (AID 165).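 Further: 0% = growth equal to vehicle treated cultures.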 Conditions: S. cerevisiae cln2 rad14 strain, at 50.0 µM, hits give high values. Summed up:
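Each compound was tested on cln2 rad14 yeast. Inhibition of growth was calculated against vehicle-exposed controls.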

Test [5] is described as follows: NCI Yeast Anticancer Drug Screen. Data for the bub3 strain (AID 167). Conditions: S. cerevisiae bub3 mutant strain, at 50.0 µM, hits give high values. In short, it runs like this: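 Part of a panel of yeast mutants defective in DNA damage repair or cell cycle regulation. Each strain is grown with compound, and inhibition is calculated relative to solvent-treated cultures.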

Test [6] in a line: NCI Yeast Anticancer Drug Screen. Data for the mlh1 rad18 strain (AID 175). Conditions: S. cerevisiae mlh1 rad18 strain growth inhibition; at 50.0 µM; hits give high values. Summed up:
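Vehicle-treated cultures served as the reference for growth inhibition in a yeast strain carrying DNA damage repair alterations exposed to each compound.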

About 79,000 compounds went through this panel and 15% of them were active in at least one assay; those are over-represented in the sample as a whole. A number with no mark means an inactive call. The source made the active and inactive calls. No stated cut-off is given here; in the data, active means growth inhibition above about 70%; inactive means the rest.

For the molecule `O=NN1CCCNCC1`, the growth inhibition is -4.2% in test [1]; -14.9% in test [2]; -4.65% in test [3]; -42.4% in test [4]; 15.4% in test [5]; 4.25% in test [6].

For `[N-]=[N+]=[N-]`, the growth inhibition in test [1] was 6.75%; in test [2], 5.75%; in test [3], 15%; in test [4], -3.05%; in test [5], 18%; in test [6], -13.7%.

In the case of `CCCCCSP(SCCCCC)c1ccccc1`, the growth inhibition in test [1] is 79.8% (active); in test [2] it was 67.3%; in test [3] it was 79.5% (active); in test [4], 37.6%; in test [5], 40.4%; in test [6], 61.8%.

As for `COc1cc2c(cc1OC)C13CCN4C=C5CCOC6CC(=O)N2C1C6C5CC43` (stereo not given), the growth inhibition was -25.4% in test [1]; -8.7% in test [2]; -12.7% in test [3]; 1.75% in test [4]; -60% in test [5]; 16.8% in test [6].

Regarding `CCCCOP(O)(=S)OCCCC.[Y]`, the growth inhibition in test [1] is -20.9%; in test [2], 2.95%; in test [3] it was 4.2%; in test [4], 25.4%; in test [5], -8.6%; in test [6], -2.75%.

Take `CN1CCN[C@@H]2CCCC[C@@H]21`: the growth inhibition is 11.2% in test [1]; -5% in test [2]; -10.2% in test [3]; -7.8% in test [4]; 5.65% in test [5]; -11.6% in test [6].

As to `CCOC12CC3C4=CCOC5CC(=O)N6c7ccccc7C1(CCN2C4)C6C53` (stereo not given), the growth inhibition is 15.8% in test [1]; -39.2% in test [2]; -9.45% in test [3]; 18.9% in test [4]; 9.05% in test [5]; -1.2% in test [6].

As for `CC(=O)Nc1cccc([As+](C)(C)C)c1`, the growth inhibition in test [1] was 14.3%; in test [2], 9.75%; in test [3], -2.8%; in test [4] it was -22.2%; in test [5], -3.35%; in test [6], 16.9%.

As for `O=S(=O)(O)O.[In]`, the growth inhibition in test [1] was 22.2%; in test [2] it was 41.6%; in test [3] it was 39.1%; in test [4] it was 10.1%; in test [5], 26.5%; in test [6], 15.1%.

For the molecule `N.N.N.N.O=C([O-])CCl.O=C([O-])CCl.[Co+3].[O-][Cl+3]([O-])([O-])[O-]`, the growth inhibition in test [1] was -32.1%; in test [2] it was -0.45%; in test [3], -30.4%; in test [4], 26.7%; in test [5] it was -6.5%; in test [6], -17.5%.

For `CCC1(O)CC(OC2CC(N(C)C)C(OC3CC(O)C(OC4CCC(=O)C(C)O4)C(C)O3)C(C)O2)c2c(cc3c(c2O)C(=O)c2c(O)ccc(O)c2C3=O)C1C(=O)OC` (stereo not given), the growth inhibition in test [1] was 88.8% (active); in test [2], 90.9% (active); in test [3] it was 90.5% (active); in test [4], 88.4% (active); in test [5] it was 90% (active); in test [6] it was 89% (active).

As to `CCC[CH2][Sn]1([CH2]CCC)[O]CC2(CCCCC2)C[O]1`, the growth inhibition in test [1] is 99.6% (active); in test [2] it was 99.8% (active); in test [3], 99.2% (active); in test [4] it was 99.5% (active); in test [5], 99.7% (active); in test [6], 99.6% (active).

Take `CN(C)CCN1C(=O)CN=C(c2ccccc2Cl)c2cc(Cl)ccc21`: the growth inhibition in test [1] is 15.8%; in test [2], 12.2%; in test [3], 27%; in test [4], 2.75%; in test [5] it was 0.2%; in test [6], 27.6%.

For the molecule `[C-]#[O+].[C-]#[O+].[Ir].[O-]c1cccc2cccnc12`, the growth inhibition was -19.2% in test [1]; -27.6% in test [2]; -4.6% in test [3]; 12.7% in test [4]; -13.2% in test [5]; -4.8% in test [6].

`C=C[CH2][Sn]([CH2]C=C)([CH2]CCC)[CH2]CCC`: the growth inhibition is 99.4% (active) in test [1]; 99.5% (active) in test [2]; 99.6% (active) in test [3]; 99.2% (active) in test [4]; 99.5% (active) in test [5]; 99.4% (active) in test [6].

For the molecule `CC(=O)OC1CCC2(CO)C(CCC3C4CCC(=O)C4(C)CCC32)C1` (stereo not given), the growth inhibition in test [1] is 14.1%; in test [2] it was -4.25%; in test [3], 0.3%; in test [4], 11.9%; in test [5], 5.3%; in test [6] it was 21.8%.

On to `C=C(C)C1(CCC)C(=O)NC(=S)NC1=O`, for which the growth inhibition was 23.4% in test [1]; 19.7% in test [2]; 17.6% in test [3]; 25.6% in test [4]; 4.35% in test [5]; 22.4% in test [6].

Regarding `CCC1(C(C)=O)CN2CCc3cc(OC)c(OC)cc3C2N2CCc3ccc(OC)c(OC)c3C21` (stereo not given), the growth inhibition is 96.9% (active) in test [1]; 97.8% (active) in test [2]; 97.7% (active) in test [3]; 96.7% (active) in test [4]; 98.5% (active) in test [5]; 98% (active) in test [6].

`O=C1CN2CCC1CC2`: the growth inhibition in test [1] was 10.3%; in test [2], -47%; in test [3], -3.25%; in test [4] it was 12.6%; in test [5], -23.2%; in test [6], 10.8%.

As for `CC1(C)O[C@]2(C)CC[C@@H]1[C@@H](O)[C@@H]2N1CCCC1`, the growth inhibition is 1.75% in test [1]; -8.6% in test [2]; -6.75% in test [3]; -33.4% in test [4]; -6.75% in test [5]; 0.15% in test [6].
